Data reported in publication PMC2807882, “Conservation of DNA-binding specificity and oligomerisation properties within the p53 family”.

Columns and labels:
Assay in all cases: fluorescence anisotropy competition titration; 25 mM sodium phosphate (purification buffer pH 7.2), 225 mM NaCl, 10% v/v glycerol, 5 mM DTT, 0.2 mg/mL BSA, 22 C; low values mean tight binding
Conditions in all cases: protein: recombinant; tags: N-terminal 6xHis-lipoyl-TEV tag, cleaved; chain copies: 4; dsDNA, one strand shown
Dmp53 = target: T1, Dmp53 (Drosophila melanogaster, UniProt Q9N6D8 1-385)
T1 sequence: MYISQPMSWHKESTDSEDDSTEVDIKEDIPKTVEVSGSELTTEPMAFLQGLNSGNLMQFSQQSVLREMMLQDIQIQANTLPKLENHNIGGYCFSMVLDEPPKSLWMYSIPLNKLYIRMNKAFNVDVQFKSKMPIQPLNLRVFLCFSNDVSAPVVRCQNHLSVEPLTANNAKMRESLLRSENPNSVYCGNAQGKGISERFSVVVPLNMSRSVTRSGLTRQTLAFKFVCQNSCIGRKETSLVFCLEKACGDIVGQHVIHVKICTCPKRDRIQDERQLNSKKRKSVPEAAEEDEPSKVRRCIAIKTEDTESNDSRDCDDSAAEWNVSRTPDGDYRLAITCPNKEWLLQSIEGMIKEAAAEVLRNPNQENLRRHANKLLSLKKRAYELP

Drp53 = target: T2, Drp53 (Danio rerio, UniProt P79734 1-373)
T2 sequence: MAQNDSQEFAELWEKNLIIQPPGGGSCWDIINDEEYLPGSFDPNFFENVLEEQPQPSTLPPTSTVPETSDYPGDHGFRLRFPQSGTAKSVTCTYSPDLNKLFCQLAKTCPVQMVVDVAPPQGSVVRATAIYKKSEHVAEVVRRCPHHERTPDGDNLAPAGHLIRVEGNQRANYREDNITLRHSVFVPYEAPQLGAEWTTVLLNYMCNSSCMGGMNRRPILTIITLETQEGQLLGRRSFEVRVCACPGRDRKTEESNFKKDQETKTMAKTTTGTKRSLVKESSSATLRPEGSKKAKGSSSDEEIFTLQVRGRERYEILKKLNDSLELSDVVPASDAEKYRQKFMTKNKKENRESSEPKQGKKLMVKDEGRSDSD

Hsp53 = Hsp53 (Homo sapiens, UniProt P04637 1-393)
Sequence of Hsp53 (P04637 whole entry): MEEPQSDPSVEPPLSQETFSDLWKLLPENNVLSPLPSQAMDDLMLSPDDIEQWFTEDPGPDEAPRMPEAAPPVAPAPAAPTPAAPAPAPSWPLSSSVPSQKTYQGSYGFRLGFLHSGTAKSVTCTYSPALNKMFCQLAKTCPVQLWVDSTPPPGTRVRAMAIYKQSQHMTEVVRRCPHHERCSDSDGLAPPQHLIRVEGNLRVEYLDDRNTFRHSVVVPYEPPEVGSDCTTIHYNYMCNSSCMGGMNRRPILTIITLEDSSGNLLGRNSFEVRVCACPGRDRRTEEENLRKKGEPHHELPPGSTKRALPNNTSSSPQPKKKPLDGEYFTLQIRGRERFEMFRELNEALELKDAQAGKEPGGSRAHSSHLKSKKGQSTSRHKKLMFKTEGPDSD

Xlp53 = Xlp53 (Xenopus laevis, UniProt Q7T1D0 1-362)
Sequence of Xlp53 (Q7T1D0 entry or part of it): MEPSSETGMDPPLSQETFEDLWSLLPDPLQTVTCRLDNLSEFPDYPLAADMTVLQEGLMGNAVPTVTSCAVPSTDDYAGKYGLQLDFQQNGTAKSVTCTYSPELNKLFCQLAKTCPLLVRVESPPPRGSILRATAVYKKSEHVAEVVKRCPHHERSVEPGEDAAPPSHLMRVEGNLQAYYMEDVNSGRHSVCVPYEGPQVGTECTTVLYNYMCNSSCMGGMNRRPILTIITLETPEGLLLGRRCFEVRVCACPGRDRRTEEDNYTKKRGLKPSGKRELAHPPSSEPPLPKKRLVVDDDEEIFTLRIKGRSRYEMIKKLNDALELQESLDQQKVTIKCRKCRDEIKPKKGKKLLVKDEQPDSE

ΔNp63α = target: T3, ΔNp63α (Homo sapiens, UniProt Q9H3D4-2 1-586)
T3 sequence: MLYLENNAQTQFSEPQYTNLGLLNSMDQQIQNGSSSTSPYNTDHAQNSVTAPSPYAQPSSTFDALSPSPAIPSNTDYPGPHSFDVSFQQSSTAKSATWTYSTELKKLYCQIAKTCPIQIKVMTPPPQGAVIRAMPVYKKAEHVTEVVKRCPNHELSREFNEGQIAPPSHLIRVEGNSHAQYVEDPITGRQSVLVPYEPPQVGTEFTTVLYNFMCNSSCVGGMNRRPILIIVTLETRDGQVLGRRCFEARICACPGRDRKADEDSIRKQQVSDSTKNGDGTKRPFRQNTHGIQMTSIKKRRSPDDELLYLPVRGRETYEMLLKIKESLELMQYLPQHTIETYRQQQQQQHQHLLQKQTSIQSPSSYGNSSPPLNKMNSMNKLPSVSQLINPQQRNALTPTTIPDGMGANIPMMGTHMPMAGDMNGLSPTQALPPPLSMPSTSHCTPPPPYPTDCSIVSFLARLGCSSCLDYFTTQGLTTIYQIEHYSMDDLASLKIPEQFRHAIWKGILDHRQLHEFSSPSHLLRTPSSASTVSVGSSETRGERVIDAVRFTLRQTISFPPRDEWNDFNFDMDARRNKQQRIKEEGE

ΔNp63β = target: T4, ΔNp63β (Homo sapiens, UniProt Q9H3D4-4 1-461)
T4 sequence: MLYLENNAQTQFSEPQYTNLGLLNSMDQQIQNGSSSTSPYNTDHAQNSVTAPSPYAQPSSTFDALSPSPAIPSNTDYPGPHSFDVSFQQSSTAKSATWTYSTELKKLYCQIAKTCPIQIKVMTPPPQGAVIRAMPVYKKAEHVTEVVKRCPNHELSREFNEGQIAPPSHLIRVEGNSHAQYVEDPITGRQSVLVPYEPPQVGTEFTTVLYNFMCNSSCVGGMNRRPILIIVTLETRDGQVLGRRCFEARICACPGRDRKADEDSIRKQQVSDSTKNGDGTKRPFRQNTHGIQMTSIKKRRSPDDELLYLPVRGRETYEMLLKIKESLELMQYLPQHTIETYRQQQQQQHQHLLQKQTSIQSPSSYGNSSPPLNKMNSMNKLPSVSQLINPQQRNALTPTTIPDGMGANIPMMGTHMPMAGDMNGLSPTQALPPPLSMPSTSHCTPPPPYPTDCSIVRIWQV

ΔNp63γ = target: T5, ΔNp63γ (Homo sapiens, UniProt Q9H3D4-6 1-393)
T5 sequence: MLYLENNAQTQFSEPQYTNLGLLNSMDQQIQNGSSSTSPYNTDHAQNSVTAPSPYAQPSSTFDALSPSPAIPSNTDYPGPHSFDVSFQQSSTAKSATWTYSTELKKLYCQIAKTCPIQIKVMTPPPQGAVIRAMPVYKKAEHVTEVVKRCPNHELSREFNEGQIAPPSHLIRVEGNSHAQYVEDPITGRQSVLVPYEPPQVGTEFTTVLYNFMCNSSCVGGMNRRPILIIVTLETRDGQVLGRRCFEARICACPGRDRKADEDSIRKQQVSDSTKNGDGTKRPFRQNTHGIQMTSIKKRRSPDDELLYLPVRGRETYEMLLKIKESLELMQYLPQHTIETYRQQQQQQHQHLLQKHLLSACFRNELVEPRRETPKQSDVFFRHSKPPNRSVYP

ΔNp73β = target: T6, ΔNp73β (Homo sapiens, UniProt O15350-9 1-450)
T6 sequence: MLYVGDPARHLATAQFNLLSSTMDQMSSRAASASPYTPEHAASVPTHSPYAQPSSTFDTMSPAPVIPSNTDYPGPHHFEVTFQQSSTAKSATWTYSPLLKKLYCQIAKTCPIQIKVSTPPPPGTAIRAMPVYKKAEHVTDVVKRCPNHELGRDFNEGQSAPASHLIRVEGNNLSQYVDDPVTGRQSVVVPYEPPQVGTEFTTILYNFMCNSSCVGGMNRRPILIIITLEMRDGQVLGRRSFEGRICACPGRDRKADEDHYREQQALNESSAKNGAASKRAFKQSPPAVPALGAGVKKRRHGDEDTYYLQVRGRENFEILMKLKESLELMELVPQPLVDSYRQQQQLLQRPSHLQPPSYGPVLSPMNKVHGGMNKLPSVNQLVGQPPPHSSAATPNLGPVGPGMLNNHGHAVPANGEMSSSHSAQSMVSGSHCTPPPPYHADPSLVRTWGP

Mmp53 = Mmp53 (Mus musculus, UniProt P02340 1-390)
Sequence of Mmp53 (P02340 whole entry): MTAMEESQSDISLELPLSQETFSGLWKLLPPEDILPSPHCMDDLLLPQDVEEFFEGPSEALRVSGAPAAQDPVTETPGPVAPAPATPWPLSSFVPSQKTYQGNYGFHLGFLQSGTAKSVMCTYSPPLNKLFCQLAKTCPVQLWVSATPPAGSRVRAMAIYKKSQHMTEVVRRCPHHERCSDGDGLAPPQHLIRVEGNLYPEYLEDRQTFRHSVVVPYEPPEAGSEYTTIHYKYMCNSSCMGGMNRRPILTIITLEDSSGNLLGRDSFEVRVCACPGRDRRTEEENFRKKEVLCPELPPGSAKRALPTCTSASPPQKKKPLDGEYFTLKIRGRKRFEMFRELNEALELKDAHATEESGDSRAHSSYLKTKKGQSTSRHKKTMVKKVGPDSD

p73CT = target: T7, p73CT (Homo sapiens, UniProt O15350 104-383)
T7 sequence: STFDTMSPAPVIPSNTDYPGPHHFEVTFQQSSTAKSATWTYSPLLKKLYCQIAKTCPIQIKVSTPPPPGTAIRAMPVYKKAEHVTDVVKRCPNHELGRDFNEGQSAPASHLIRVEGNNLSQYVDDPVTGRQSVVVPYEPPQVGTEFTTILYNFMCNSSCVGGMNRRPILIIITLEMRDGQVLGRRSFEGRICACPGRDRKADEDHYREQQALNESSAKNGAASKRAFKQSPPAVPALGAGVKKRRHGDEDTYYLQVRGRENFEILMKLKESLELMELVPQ

CGCGGATATGTCCGGACATGTCCCGC
binding signal (Dmp53): 1.01 delta log10 Kd
binding signal (Drp53): 0.58 delta log10 Kd
binding signal (Hsp53): 0.56 delta log10 Kd
binding signal (Xlp53): 0.62 delta log10 Kd
binding signal (ΔNp63α): 0.68 delta log10 Kd
binding signal (ΔNp63β): 0.85 delta log10 Kd
binding signal (ΔNp63γ): 0.97 delta log10 Kd
binding signal (ΔNp73β): 1.04 delta log10 Kd
binding signal (Mmp53): 0.34 delta log10 Kd
binding signal (p73CT): 1.06 delta log10 Kd

CGCGGGCATGTCCGGACATGTCCCGC
binding signal (Dmp53): 0.25 delta log10 Kd
binding signal (Drp53): 0 delta log10 Kd
binding signal (Hsp53): 0.07 delta log10 Kd
binding signal (Xlp53): 0.01 delta log10 Kd
binding signal (ΔNp63β): 0 delta log10 Kd
binding signal (ΔNp63γ): 0.06 delta log10 Kd
binding signal (Mmp53): 0.03 delta log10 Kd

CGCGGACTTGTCCGGACATGTCCCGC
binding signal (Dmp53): 0.36 delta log10 Kd
binding signal (Drp53): 0.3 delta log10 Kd
binding signal (Hsp53): 0.14 delta log10 Kd
binding signal (Xlp53): 0.16 delta log10 Kd
binding signal (ΔNp63α): 0.06 delta log10 Kd
binding signal (ΔNp63β): 0.27 delta log10 Kd
binding signal (ΔNp63γ): 0.41 delta log10 Kd
binding signal (ΔNp73β): 0.36 delta log10 Kd
binding signal (Mmp53): 0.24 delta log10 Kd
binding signal (p73CT): 0.45 delta log10 Kd

CGCGAACATGTCCGGACATGTCCCGC
binding signal (Dmp53): 0 delta log10 Kd
binding signal (Drp53): 0.08 delta log10 Kd
binding signal (Hsp53): 0.05 delta log10 Kd
binding signal (Xlp53): 0.01 delta log10 Kd
binding signal (ΔNp63α): 0 delta log10 Kd
binding signal (ΔNp63β): 0.02 delta log10 Kd
binding signal (ΔNp63γ): 0.1 delta log10 Kd
binding signal (ΔNp73β): 0.03 delta log10 Kd
binding signal (Mmp53): 0.08 delta log10 Kd
binding signal (p73CT): 0.05 delta log10 Kd

CGCGGACGTGTCCGGACATGTCCCGC
binding signal (Dmp53): 0.18 delta log10 Kd
binding signal (Drp53): 0.54 delta log10 Kd
binding signal (Hsp53): 0.43 delta log10 Kd
binding signal (Xlp53): 0.44 delta log10 Kd
binding signal (ΔNp63α): 0.07 delta log10 Kd
binding signal (ΔNp63β): 0.2 delta log10 Kd
binding signal (ΔNp63γ): 0.19 delta log10 Kd
binding signal (ΔNp73β): 0.27 delta log10 Kd
binding signal (Mmp53): 0.31 delta log10 Kd
binding signal (p73CT): 0.22 delta log10 Kd

CGCGGTCATGTCCGGACATGTCCCGC
binding signal (Dmp53): 0.36 delta log10 Kd
binding signal (Drp53): 0.48 delta log10 Kd
binding signal (Hsp53): 0.42 delta log10 Kd
binding signal (Xlp53): 0.35 delta log10 Kd
binding signal (ΔNp63β): 0.53 delta log10 Kd
binding signal (ΔNp63γ): 0.49 delta log10 Kd
binding signal (Mmp53): 0.29 delta log10 Kd

CGCGGACATGTCGGGACATGTCCCGC
binding signal (Dmp53): 0.02 delta log10 Kd
binding signal (Drp53): 0.19 delta log10 Kd
binding signal (Hsp53): 0.27 delta log10 Kd
binding signal (Xlp53): 0.22 delta log10 Kd
binding signal (ΔNp63α): 0.11 delta log10 Kd
binding signal (ΔNp63β): 0.11 delta log10 Kd
binding signal (ΔNp63γ): 0.1 delta log10 Kd
binding signal (ΔNp73β): 0.17 delta log10 Kd
binding signal (Mmp53): 0.24 delta log10 Kd
binding signal (p73CT): 0.17 delta log10 Kd

CGCGGAGATGTCCGGACATGTCCCGC
binding signal (Dmp53): 1.2 delta log10 Kd
binding signal (Drp53): 0.95 delta log10 Kd
binding signal (Hsp53): 0.74 delta log10 Kd
binding signal (Xlp53): 1.07 delta log10 Kd
binding signal (ΔNp63α): 0.84 delta log10 Kd
binding signal (ΔNp63β): 1.29 delta log10 Kd
binding signal (ΔNp63γ): 1.19 delta log10 Kd
binding signal (ΔNp73β): 1.32 delta log10 Kd
binding signal (Mmp53): 0.4 delta log10 Kd
binding signal (p73CT): 1.18 delta log10 Kd
